# Vaccinia mCherry: inhibitors of vaccinia virus infection (mCherry reporter signal); Vaccinia virus mCherry reporter infection, fluorescence; Potency, µM (top dose mostly 36.5 µM), hits mostly inhibitors; hit rate 0.63% among 310,000; AID 720579; calls by dose curve; tested in A549 cells; also: nearly all actives have a fitted effect of over 35% in size
# Pf growth 48h: P. falciparum growth inhibition at 48 hours (one generation); P. falciparum luciferase growth in erythrocytes, 48 h; hit rate 5.9% among 310,000; Potency, µM (doses to about 28.7 µM), hits mostly inhibitors; AID 504832
#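 First compound was added to culture medium, then infected red cells at 0.1% parasitemia and 2% hematocrit (final). After incubation at 37 C under 5% CO2, luciferase detection reagent was dispensed and light output recorded.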
# Pf growth 96h: inhibits malaria parasite growth, 96 h; P. falciparum luciferase reporter growth, 96 h; Potency, µM (series often up to 28.7 µM), hits mostly inhibitors; hit rate 6.9% among 320,000
#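 P. falciparum expressing integrated firefly luciferase, in erythrocytes at 2% hematocrit, 0.05% parasitemia, incubated with compounds 96 h at 37 C, 5% CO2. Growth inhibition read as loss of luminescence; two-generation exposure targets delayed-death apicoplast inhibitors.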
# AMA1-RON2 inh: disrupts binding of P. falciparum AMA1 to RON2; AlphaScreen AMA1-biotinylated RON2 peptide binding; Potency, µM (series often up to 58.2 µM), usual class: inhibitors; hit rate 0.2% among 360,000; also: nearly all actives have a fitted effect of over 45% in size
#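 AMA1 (3D7) with his tag at 25 nM final met compounds first, then biotinylated RON2 peptide at 25 nM; detection used donor plus acceptor beads, 10 µg/mL apiece, read by AlphaScreen after 30 min at room temperature.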
# Vaccinia Venus: inhibitors of vaccinia virus (Venus reporter). Vaccinia virus Venus reporter expression, fluorescence. Potency, µM (highest dose often 36.5 µM), hits mostly inhibitors. hit rate 0.46% among 330,000. AID 720580; calls by dose curve; tested in A549 cells; also: nearly all actives have a fitted effect of over 30% in size
# A number is an active result; 0 = inactive; ? = inconclusive; - = not tested or not shown; [ ] = remark or other dose. Only some compounds are listed: those with a hit (about 8.7% of all), similar ones and a draw of the others. Unless noted, calls follow the shape of the dose curve; as a rule, active = well fitted curve in the direction sought with a large enough effect; inconclusive = small, poorly fitted or top-dose-only effect, or another doubt; inactive = no such curve, though single readings can be large; an effect the other way counts as inactive or inconclusive.
SMILES,Vaccinia mCherry,Pf growth 48h,Pf growth 96h,AMA1-RON2 inh,Vaccinia Venus
CCOc1ccc(-n2c(-c3ccc(Br)cc3)c[n+]3c2CCCCC3)cc1,0,5.2µM,?,0,0
NCC(O)COCCC12CC3CC(CC(C3)C1)C2 (stereo not drawn),0,0,0,0,0
Fc1ccccc1N1CCN(C(c2cccs2)c2nnnn2CCc2ccccc2)CC1 (stereo not drawn),0,8.3µM,?,0,0
COc1ccc(Cn2c(=O)[nH]c3cc(C(=O)N4CCN(c5ccccc5F)CC4)ccc3c2=O)cc1,0,12µM,12µM,0,0
CCOC(=O)c1c(C)n(C)c2cc(Br)c(OC)cc12,0,0,0,0,0
CSc1nnc(CCCCCCCCc2nnc(SC)o2)o1,-,?,13.1µM,0,-
CCOC(=O)c1c(C)n(C)c2ccc(O)c(S(=O)(=O)c3ccccc3)c12,-,0,-,0,-
O=C(NC(=S)Nc1ccc(CN2CCOCC2)cc1)c1ccc(-c2ccc(Br)cc2)o1,0,13.1µM,?,0,0
O=C(NCCCN1CCN(c2ccccc2)CC1)c1ccc2nc(CCc3ccccc3)oc2c1,0,-,-,-,0
Cc1ccc(NC(=O)C[n+]2ccccc2)cc1C,-,0,9.3µM,0,-
O=C(CN1CCN(S(=O)(=O)c2ccccc2Cl)CC1)NCC1(N2CCOCC2)CCCCC1,?,12µM,?,0,0
COc1cc([N+](=O)[O-])ccc1NC(=O)C[n+]1cccc(C)c1,-,0,?,0,-
O=C(NC1=NCCS1)C1CCCCC1,0,0,?,0,0
CN(C)/C=C/C(=O)c1ccc(OCCN(C)c2ccccn2)cc1,0,0[0.00184 µM],0,0,0
COC(=O)C(CC(C)C)NC(=O)C(N)Cc1ccccc1 (stereo not drawn),0,0,0,0,0
Cn1c(=O)cc(OCC(=O)NCCCN2CCN(c3ccccc3F)CC2)c2ccccc21,-,-,?,0,-
C=C1C=C(C)n2ncc(C(=O)NCCCCCC)c2N1,0,-,-,-,0
Cc1ccc(C(NC(=O)c2ccccc2)C(Cl)(Cl)Cl)cc1 (stereo not drawn),0,12µM,?,0,0
CCOC(=O)c1c(CN2CCCCC2)n(C)c2cc(Br)c(OC)cc12,0,?,3.3µM,0,0
COc1ccc(C2C(=O)N(C3CCCCC3)CC(=O)N2CCc2ccc(OC)c(OC)c2)cc1 (stereo not drawn),0,-,-,-,0
CN(Cc1cn(C)nc1-c1ccccc1F)C1CCOC1 (stereo not drawn),0,0,0,0,0
CC(=O)c1ccc(OCC(O)CN2C(C)CCCC2C)cc1 (stereo not drawn),0,-,8.28µM,0,0
CC(C)CCn1c(O)c(N=Nc2ccccn2)c2ccccc21,0,?,?,0,0
CCC(C(=O)Nc1ccccc1OC)n1nc(C)c2sc3ccccc3c2c1=O (stereo not drawn),0,-,-,-,0
OC(CNCCc1ccccc1)COc1ccc(OCC(O)CNCCc2ccccc2)cc1 (stereo not drawn),0,1.7µM,3.7µM,0,?
SMILES,Vaccinia mCherry,Pf growth 48h,Pf growth 96h,AMA1-RON2 inh,Vaccinia Venus
CCOc1ccccc1CNC(=O)C1CCN(S(=O)(=O)c2c(C)noc2/C=C/c2ccc(C)cc2)CC1,0[7.34 µM],-,-,-,0[7.34 µM]
CCN1CCc2c(sc(NC(=O)c3ccc(S(=O)(=O)N4CCOCC4)cc3)c2C(=O)OC)C1,?,?,-,0,0
Cc1ccc(CN2CCCn3nc(C(=O)NCC(C)c4ccccc4)cc3C2=O)cc1 (stereo not drawn),0,-,-,-,0
CC(C)C[C@H](NC(=O)c1nc[nH]c1C(=O)NCCCCCNC(=O)OC(C)(C)C)C(=O)OCc1ccccc1,0,?,9.3µM,0,0
COc1cc(O)c(C(CCN2CCOCC2)c2ccc3c(c2)OCO3)c(OC)c1 (stereo not drawn),0,1.65µM,2.33µM,0,0
COc1ccc(-c2c(-c3cc(OC)cc(OC)c3)n(C)c3ccc(-c4cccc5[nH]ccc45)cc23)cc1,?,?,?,0,0
CC(OC(=O)c1ccc(Cl)c([N+](=O)[O-])c1)C(=O)N1CCN(Cc2ccccc2)CC1 (stereo not drawn),-,11.7µM,?,0,-
c1cc2c(c(NC3=NCCN3)c1)CCCC2,-,?,11µM,-,-
O=C(NCC1Cc2cccc(-c3ncccn3)c2O1)C1CCCO1 (stereo not drawn),0,-,-,-,0
Cc1cc(=O)oc2c3c(cc(OCC(=O)Nc4ccc(CCO)cc4)c12)OC(C)(C)CC3,0,?,?,0,0
Cc1c(C)c2c(OCC(=O)NC3CC3)cc3c(c2oc1=O)CCC(C)(C)O3,0,?,12µM,0,0
O=C(CN1CCN(CC(=O)Nc2ccccc2Cl)CC1)NCC1(N2CCOCC2)CCCCC1,0,10µM,?,0,0
CC(C)(CO)NC(=O)c1cnn(-c2ncc3c(n2)-c2ccccc2CC3)c1C1CC1,0,-,-,-,0
Cc1ccccc1OCC(O)COc1ccccc1C,0,-,-,0,0
O=C(NC(=S)Nc1ccc(CN2CCOCC2)cc1)c1ccc(-c2ccc(Cl)cc2)o1,-,0,?,0,-
CC(=O)NC(Cc1ccc(N(CCCl)CCCl)cc1)C(=O)NC(CC(C)C)C(=O)O (stereo not drawn),0,0,10µM,0,0
CCCCCn1c2nc3ccccc3nc2c2c(=O)n(CC(C)C)cnc21,0,-,2.9µM,0,0
CCC(C)[C@H](NC(=O)[C@@H]1Cc2c([nH]c3ccccc23)C2c3ccccc3C(=O)N21)C(=O)N1CCC[C@@H]1C(=O)O (stereo partly drawn),0,?,10.4µM,0,0
CC(C)c1ccc(S(=O)(=O)c2nnn3c2nc(NCCc2ccccc2)c2sccc23)cc1,0,-,-,-,0
Cc1ccccc1C(=O)Nc1cccc(OCc2cc(=O)n3c4c(sc3n2)CCCC4)c1,0,-,-,-,0
C=CC(=O)Nc1ccc(CN2C(=O)N(c3c(Cl)c(OC)cc(OC)c3Cl)Cc3cnc(NCCCCN(CC)CC)nc32)cc1,?,-,-,0,3.16µM
COc1ccc(Br)cc1C(=O)NC(=S)Nc1ccc(CN2CCOCC2)cc1,0,?,4.65µM,0,0
CCOC(=O)c1cnc(-n2nc(C)cc2C)nc1NCCO,-,?,0,0,-
Cc1ccc(-n2c(SCC(=O)Nc3cccc(Cl)c3)nc3n[nH]c(C)c3c2=N)cc1,0[7.34 µM],-,-,-,0[7.34 µM]
CCc1ccccc1NC(=O)C1CCN(C2=NS(=O)(=O)C(c3ccc(C)c(C)c3)=C2C)CC1,0,-,-,-,0
SMILES,Vaccinia mCherry,Pf growth 48h,Pf growth 96h,AMA1-RON2 inh,Vaccinia Venus
COc1cc(O)c(C(CCN2CCCC(C)C2)c2ccc3c(c2)OCO3)c(OC)c1 (stereo not drawn),?,0.657µM,0.586µM,0,0
Cc1ccc(-n2nc(C)c(C(=O)Nc3cccc(C(=O)NC4CC4)c3)n2)c(C)c1,-,?,15µM,0,-
CS(=O)(=O)Nc1nnc(SCC(=O)N(c2ccccc2)c2ccccc2)s1,0,0,2.6µM,0[2.32 µM],0
Cc1ccc(OCC(=O)Nc2ccc(OCc3cc(=O)n4cccc(C)c4n3)cc2)cc1C,0,-,-,-,?
CC(C)c1ccc(S(=O)(=O)N2CCN(C(=S)NCc3ccco3)CC2)cc1,0,?,?,0,0
COc1ccc(CC(=O)N2CCc3cc(OC)c(OC)cc3C2COc2ccc(OC)cc2)cc1 (stereo not drawn),0,-,-,-,0

# High-throughput results deposited in PubChem by National Center for Advancing Translational Sciences (NCATS).
